BoNT-A LC inh2 – BoNT/A light chain protease inhibitors, primary screen, biochemical, flow cytometry, MLPCN library; Botulinum neurotoxin type A light chain protease (Clostridium botulinum A str. ATCC 3502); multiplex microsphere protease substrate cleavage; inhibition, % at 10 µM; 360,000 tested, 0.17% active; AID 588499, 2011
SSB-PriA inh – inhibitors of Klebsiella pneumoniae PriA binding to SSB C-terminal tail, primary screen, biochemical, AlphaScreen; PriA–SSB C-terminal tail interaction (Klebsiella pneumoniae); AlphaScreen SSBct-PriA binding, biotinylated peptide; inhibition, % at 33 µM; 430,000 tested, 0.6% active; AID 1272365, 2023; in the data active means inhibition mostly above about 37%, no sharp cut-off; inactive means mostly below about 20%
Bead autofluor – counter-screen for toxin protease inhibitors: compound fluorescence | fluorescence intensity (test concentration not listed) | 360,000 tested, 3.1% active | compound autofluorescence counterscreen, microsphere flow cytometry; hits give high values; in the data active means fluorescence intensity above about 16000; inconclusive means no clear call, values can overlap the other calls
Anthrax LF inh2 – Bacillus anthracis LF protease inhibitors, primary screen, biochemical, multiplex microsphere, MLPCN library. inhibition, % at 10 µM. 360,000 tested, 0.12% active. Lethal factor (Bacillus anthracis), P15917. multiplex microsphere protease cleavage assay. AID 588501, 2011
BoNT F protease – BoNT/F light chain protease inhibitors, primary screen, biochemical, flow cytometry, MLPCN library; Botulinum neurotoxin type F light chain protease (Clostridium botulinum); Multiplex microsphere protease cleavage assay; inhibition, % at 10 µM; 360,000 tested, 0.22% active; AID 588497, 2011; in the data active means inhibition above about 35%, passing the limit was not always enough; inconclusive means no clear call, values can overlap the other calls
Hits are given with their value; i = inactive; ? = inconclusive; nt = no result shown; ! = a repeat was not active. Shown are actives, neighbours in structure and some others; about 3.1% of the full set was active somewhere. Unless noted, no stated cut-off is given here; in the data, active means inhibition above about 30%; inconclusive means no clear call, values can overlap the other calls; inactive means below that.

SMILES	BoNT-A LC inh2	SSB-PriA inh	Bead autofluor	Anthrax LF inh2	BoNT F protease
COc1ccc(-c2nnn(CC(=O)N(Cc3ccccc3Cl)C(C(=O)NCC3CCCO3)c3ccco3)n2)cc1 (stereo unspecified)	i	i	20046	i	i
COc1ccc(/C=C/C(=O)Nc2sccc2-c2nc3ccccc3s2)cc1OC	nt	i	nt	nt	nt
COc1cc(OC)c(OC)cc1CNC(C)C(O)c1ccccc1 (stereo unspecified)	i	i	17763	i	i
CCn1c(-c2cccnc2Cl)nc2ccccc21	i	i	23168	i	i
CN1CCc2cc(C(CNC(=O)C(=O)Nc3cc(Cl)ccc3C#N)N(C)C)ccc21 (stereo unspecified)	nt	i	nt	nt	nt
Cn1cccc1C(CNC(=O)C(=O)NCCC1=CCCCC1)N1CCc2ccccc2C1 (stereo unspecified)	nt	i	nt	nt	nt
S=c1[nH]nc(Cc2ccccc2)n1-c1ccccc1	?	i	19172	i	i
Cc1c(Cl)cccc1N1C(=O)c2ccccc2C1=O	?	i	25160	i	i
CN(C1CCCCC1)S(=O)(=O)Cc1ccccc1	i	i	22622	i	i
CC(C)NC(=O)c1cc(=O)c(OCc2ccccc2)co1	nt	i	nt	nt	nt
Cn1nc(-c2ccccc2)cc1C(=O)N1CC(N2C(=O)C3CC=CCC3C2=O)C1 (stereo unspecified)	nt	i	nt	nt	nt
Cc1noc(C)c1S(=O)(=O)NCC(C)(O)c1cc2ccccc2o1 (stereo unspecified)	nt	i	nt	nt	nt
Cc1onc(-c2ccccc2Cl)c1C(=O)N1CCN(c2ccccc2)CC1	?	i	22146	i	i
Cc1nc2ncccc2c(=O)n1-c1cccc(NC(=O)C2CC2)c1	nt	i	nt	nt	nt
Cc1oncc1C(=O)Nc1ccsc1-c1nc(C2CC2)no1	nt	i	nt	nt	nt
CN1CCN(C(CNS(=O)(=O)c2ccc(Br)cc2)c2ccc(N(C)C)cc2)CC1 (stereo unspecified)	nt	i	nt	nt	nt
CC(C)(C)c1cc(NC(=O)C2(c3ccccc3)CCOCC2)on1	nt	i	nt	nt	nt
Cc1ccccc1-c1cnn(-c2cccc([N+](=O)[O-])c2)c1N	i	i	i	i	i
Cc1ccc(-c2cc3c(N4CCN(Cc5ccccc5)CC4)nccn3n2)cc1C	nt	i	nt	nt	nt
CCCN1CCCc2cc(CCNS(=O)(=O)c3ccc(OC)cc3)ccc21	nt	62	nt	nt	nt
CC(NC(=O)c1ccco1)c1nc2ccccc2n1Cc1ccc(F)cc1 (stereo unspecified)	nt	i	nt	nt	nt
Cc1nn(CCC(=O)NNC(=S)Nc2ccc(F)cc2)c(C)c1[N+](=O)[O-]	i	i	22117	i	i
O=C(N1CCC(CSC2=NCCS2)CC1)C1(c2ccc(Cl)cc2)CCCC1	nt	i	nt	nt	nt
Cc1ccc2nc(NCCO)nc(-c3ccccc3)c2c1	i	i	23056	i	i
COc1ccc(CCNC(=O)c2ccc3c(c2)OCCO3)cc1	i	i	i	i	i
SMILES	BoNT-A LC inh2	SSB-PriA inh	Bead autofluor	Anthrax LF inh2	BoNT F protease
CCCCNC(=S)NCc1ccc2[nH]c(C)cc2c1	i	49.6!	i	i	i
Cn1nnnc1SCc1cccc(CSc2nnnn2C)n1	i	i	i	i	i
CCN1CCN(C(=O)c2cc3c(OC)c(OC)c(OC)cc3[nH]2)CC1	i	64	i	i	i
CCCNC(=O)c1ccccc1NC(=O)COc1ccc(OC)cc1	i	i	19742	i	i
N=C(N)Sc1cn(Cc2cccc(F)c2)c2ccccc12	nt	45.0	nt	nt	nt
COc1ccccc1NC(=O)C(=O)NCC(c1ccsc1)N1CCCC1 (stereo unspecified)	nt	i	nt	nt	nt
O=C1CCC(C(=O)OCC(=O)N2N=C3/C(=C\c4ccccc4)CCCC3C2c2ccccc2)N1 (stereo unspecified)	i	i	i	i	i
CC(C)Cc1nc2oc3c(N4CCN(CCO)CC4)ncnc3c2c2c1CCCC2	i	i	i	i	i
CCOC(=O)N1CCN(c2ncnc3c2oc2nc(C(C)C)c4c(c23)CCC4)CC1	i	i	20792	i	i
CCOC(=O)N1CCN(C(=O)c2cccn3c(=O)c4cc(Br)ccc4nc23)CC1	i	i	i	i	i
c1ccc(OCc2nc(-c3cccs3)no2)cc1	i	i	19681	i	i
Cc1cc(C)cc(-n2ccnc2SCC(=O)Nc2ccc3c(c2)OCCO3)c1	i	45!	i	i	i
Cc1ccc(NC(=O)c2cccc3ccccc23)cc1	i	i	i	i	i
O=c1ccnc(SCc2ccccc2Cl)[nH]1	i	i	16496	i	i
CCC1Oc2ccc(C)cc2N(CC(=O)NCc2cccc(OC)c2)C1=O (stereo unspecified)	i	i	17853	i	i
O=C(CSc1nc(-c2ccccc2)c2cc(Cl)ccc2n1)N1CCOCC1	nt	i	nt	nt	nt
O=C(NCc1cccs1)C1CCCN(c2nc3ccccc3o2)C1 (stereo unspecified)	i	i	16144	i	i
CN(C)c1ccc(/C=N/NC(=O)c2nnn(-c3nonc3N)c2COc2ccc(F)cc2)cc1	i	i	i	32	i
CC(C)c1nnc(NC(=O)Cn2nc(-c3ccc4c(c3)OCCO4)ccc2=O)s1	i	i	17082	i	i
Cc1ccc(C)c2[nH]c(=O)c(C(c3nnnn3Cc3ccccc3)N3CCc4ccccc4C3)cc12 (stereo unspecified)	?	i	22367	i	i
CC(C)(C)OC(=O)N[C@@H](Cc1ccccc1)c1nnc(SCC(=O)O)o1	i	i	i	i	i
Cc1ccc(Oc2cc(-n3nc(C)cc3C)ncn2)cc1	?	i	22017	i	i
CCN1CCN(Cc2ccc(NC(=O)c3cc(NC(=O)c4ccno4)cc(OC)c3)cc2C(F)(F)F)CC1	i	i	i	i	i
COCCNC(=O)C1CCCN(c2ncccn2)C1 (stereo unspecified)	i	i	21959	i	i
COc1ccc(/C=C/C(=O)c2ccncc2)c2ccccc12	44.9	i	i	i	i
SMILES	BoNT-A LC inh2	SSB-PriA inh	Bead autofluor	Anthrax LF inh2	BoNT F protease
O=C(Nc1cc(C(F)(F)F)ccc1N1CCOCC1)c1cccc(F)c1	i	i	i	i	i
Cc1ccc(NC(=O)CCc2ccc(S(=O)(=O)N3CCOCC3)cc2)c(C)c1	?	i	20854	i	i
CCOc1ccccc1NC(=O)Nc1ccccc1Cc1nc(-c2cccs2)no1	nt	i	nt	nt	nt
Cc1cc(C)nc(N/N=C\c2cccs2)n1	nt	i	nt	nt	nt
COc1ccc(OC)c(C(=O)COC(=O)c2ccccc2O)c1	i	i	22401	i	i
O=C(CSc1nc2ccccc2c(=O)n1NC(=O)Cc1ccccc1)NCCc1ccccc1	i	i	21231	i	i
COCCN(Cc1ccoc1)S(=O)(=O)c1cccc(C(F)(F)F)c1	nt	i	nt	nt	nt
CCOC(=O)N1CCN(C(=O)Nc2cccc(Cl)c2)CC1	i	i	19827	i	i
Cc1ccc(NC(=O)CCCn2nc(-c3ccc(Cl)cc3)ccc2=O)cc1C	nt	i	nt	nt	nt
CCOc1ccc(S(=O)(=O)Nc2cnc(N3CCN(c4ccccn4)CC3)nc2)cc1	nt	i	nt	nt	nt
